# Test results: PubChem BioAssay
# Calls of active or inactive are those of the source.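 Rule for the calls, unless noted: active = compounds that lower viability of the colon cancer cells in the luminescence readout, with no numeric limit stated; inactive = the rest.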
# What was measured:
# [1] = Wnt pathway potentiators raising nuclear beta-catenin – imaging, WNT3A-conditioned medium, mouse C2C12, NPC library, primary screen (AID 1117326; in the data active = nuclear beta-catenin stimulation mostly above about 4.2%, no sharp cut-off; inactive = mostly below about 10%; note: reference of the scale not given here); details: stronger effect = higher value
# [2] = stimulators of insulin release from INS-1E, primary screen, cell-based, 5 mM glucose, NPC library (AID 1117329;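 active = compound raises insulin release from rat beta cells at 5 mM glucose, no numeric limit stated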; note: reference of the scale not given here); details: rat INS-1E insulin secretion, at 10 µM, stronger effect = higher value
# [3] = growth inhibition of GSK3B-pretreated HCT116 cells – cell-based, CellTiter-Glo, 0.2 to 20 µM (AID 1117336;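 active = compounds lowering colon cancer cell viability after pretreatment blocking the GSK3B kinase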); details: HCT116 viability after GSK3B inhibitor, at 20 µM, stronger effect = higher value
# [4] = inhibition of endothelial tube formation, primary screen, imaging, VEGF stimulated, CD31 staining, tube area, NPC library (AID 1117340;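 active = compound that reduces growth-factor-driven endothelial tube area in a mixed cell culture, no cutoff stated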); details: VEGF-stimulated ADSC/ECFC co-culture, at 10 µM, stronger effect = higher value
# [5] = GLP1 release stimulators, primary, NCI-H716, NPC library (AID 1117341;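 active = compound raises GLP1 secretion from the human gut endocrine cells, with no numeric limit stated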; note: reference of the scale not given here); details: NCI-H716 cells, at 10 µM, stronger effect = higher value
# [6] = HCT116 colon cancer cell growth inhibition, primary screen, CellTiter-Glo luminescence, NPC library (AID 1117342;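 active = compounds that lower survival of HCT116 colon cancer cells in the luminescence readout, no numeric limit stated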); details: at 20 µM (top of the series)
# [7] = reduced SW480 viability measured with CellTiter-Glo, NPC library, primary (AID 1117343); details: CellTiter-Glo luminescence; at 20 µM (top of the series)
# [8] = NPC library primary testing for decreased DLD-1 cell viability via CellTiter-Glo (AID 1117346;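 active = compounds that lower survival of DLD-1 colon cancer cells in the luminescence readout, no cutoff given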); details: DLD-1 viability, CellTiter-Glo luminescence; at 20 µM (top of the series)
SMILES,nuclear beta-catenin stimulation ([1]; at 10 µM),"nuclear beta-catenin stimulation ([1]; stimulation, at 2 µM) [%]",insulin secretion stimulation [2],viability decrease [3],tube area decrease [4],GLP1 secretion stimulation [5],inhibition of viability [6],viability decrease (inhibition) [7],viability decrease (inhibition) [8]
CC(=O)N(CC(=O)N(C)C)c1ccccc1,-1.1% (inactive),3.8,-0.5% (inactive),-5.9% (inactive),3.9% (inactive),-1.1% (inactive),-4.93% (inactive),36.7% (inactive),-21.1% (inactive)
CCCCCCCCCCCCCCCC[N+](C)(C)Cc1ccccc1,38.6% (inactive),0.7,1% (inactive),99.3% (active),109% (active),-4.3% (inactive),99.2% (active),101% (active),102% (active)
Cc1ccc(S(=O)(=O)NC(=O)NC2CCCC2)cc1,0.2% (inactive),0.6,15.2% (inactive),-1.25% (inactive),-10.7% (inactive),-0.4% (inactive),-18.5% (inactive),44.9% (inactive),9.95% (inactive)
O=C1CC[C@H](C(=O)N2CCCCC2)N1,1.7% (inactive),1,0.8% (inactive),8.8% (inactive),87.3% (active),0.9% (inactive),0.8% (inactive),-22% (inactive),0.1% (inactive)
CC[N+](CC)(CC)CCOC(=O)C(C1CCCC1)C1CCCC1,1.2% (inactive),2,0.5% (inactive),28.7% (inactive),8.3% (inactive),1.6% (inactive),21.8% (inactive),-14.4% (inactive),4.1% (inactive)
CCN(CC)CCOc1ccc(C(O)(Cc2ccc(Cl)cc2)c2ccc(C)cc2)cc1 (stereo not drawn),8.8% (inactive),1.9,0.1% (inactive),101% (active),107% (active),31.5% (active),102% (active),122% (active),101% (active)
NCCNc1ccc(NCCN)c2c1C(=O)c1ccncc1C2=O,22.6% (inactive),8.9,-0.4% (inactive),67.3% (active),91.4% (active),-4.8% (inactive),47% (inactive),1.2% (inactive),14.7% (inactive)
Cc1c(Cn2ccnc2)c2ccccc2n1CCC(=O)O,0.7% (inactive),2.7,-0.1% (inactive),108% (active),-6.9% (inactive),-1.3% (inactive),103% (active),79.6% (active),60.9% (active)
NC(=O)C(=O)N/N=C/c1ccc([N+](=O)[O-])o1,4.5% (inactive),1.5,-3.3% (inactive),17.6% (inactive),28.8% (inactive),-1.5% (inactive),0.3% (inactive),89.2% (active),23.6% (inactive)
CCOC(=O)Oc1ccc(CCNC(=O)[C@H](CCSC)NC(C)=O)cc1OC(=O)OCC,-0.7% (inactive),1.3,-1.6% (inactive),41% (inactive),1.3% (inactive),-1.1% (inactive),2.33% (inactive),14.7% (inactive),18.4% (inactive)
CCCCN(CCCC)C(C(N)=O)c1ccc(OC)cc1 (stereo not drawn),0% (inactive),-1.4,36.4% (active),-5.1% (inactive),6.6% (inactive),2.1% (inactive),30.2% (inactive),10.2% (inactive),2.6% (inactive)
OC1(c2ccc(Cl)cc2)CCNCC1,-0.1% (inactive),-1.2,6.1% (inactive),13.1% (inactive),7.8% (inactive),1.3% (inactive),23.2% (inactive),30.5% (inactive),8.8% (inactive)
Cc1nc([N+](=O)[O-])cn1-c1ccc([N+](=O)[O-])cc1,-0.1% (inactive),-2.2,2% (inactive),-6.7% (inactive),3.8% (inactive),3.6% (inactive),18.2% (inactive),10.4% (inactive),-13.5% (inactive)
O=C(O)Cc1cccc(-c2cc(CCCCCCc3ccc(O[C@H]4O[C@H](CO)[C@@H](O)[C@H](O)[C@@H]4O)c(-c4cccc(CC(=O)O)c4)c3)ccc2O[C@H]2O[C@H](CO)[C@@H](O)[C@H](O)[C@@H]2O)c1,0.7% (inactive),1.4,2.3% (inactive),-12.7% (inactive),-29% (inactive),9.5% (inactive),-26.6% (inactive),-24.6% (inactive),-14.9% (inactive)
O=C(Oc1ccccc1)c1ccccc1O,-0.5% (inactive),-1,-1.5% (inactive),-4.35% (inactive),14.3% (inactive),-1.2% (inactive),9.1% (inactive),84.4% (active),12.1% (inactive)
CCC(=O)Oc1ccc2c(c1)CC[C@@H]1[C@@H]2CC[C@@]2(C)[C@H]1C[C@@H](OC(=O)CC)[C@@H]2OC(=O)CC,1.7% (inactive),1.2,2.5% (inactive),-51.4% (inactive),28.9% (inactive),-6.9% (inactive),31.7% (inactive),67.4% (active),-2.6% (inactive)
C=CCNc1nc(NCC=C)nc(N2CCN(C(c3ccc(F)cc3)c3ccc(F)cc3)CC2)n1,0.3% (inactive),-1,-0.6% (inactive),50.3% (active),17.9% (inactive),-3.9% (inactive),49.1% (inactive),56.9% (active),49.4% (inactive)
O=C(Nc1ccc(Br)cc1)c1cc(Br)c(Br)s1,24.1% (inactive),-0.1,3.5% (inactive),99.8% (active),108% (active),-2% (inactive),99.7% (active),102% (active),102% (active)
Cc1ccc(C(=O)Oc2ccc(C(O)CNC(C)(C)C)cc2OC(=O)c2ccc(C)cc2)cc1 (stereo not drawn),31.3% (inactive),1.1,4.5% (inactive),79.2% (active),107% (active),-1.5% (inactive),75.9% (active),137% (active),102% (active)
CCn1ccc(NS(=O)(=O)c2ccc(N)cc2)nc1=O,1.9% (inactive),1.4,3.4% (inactive),-22.1% (inactive),11.6% (inactive),2.7% (inactive),-54.2% (inactive),-2.8% (inactive),-26.4% (inactive)
COc1cc([C@@H]2c3cc4c(cc3[C@@H](O[C@@H]3O[C@@H]5CO[C@@H](C)O[C@@H]5[C@H](O)[C@@H]3O)[C@H]3COC(=O)[C@H]23)OCO4)cc(OC)c1O,44.6% (active),18.8,1.2% (inactive),21.9% (inactive),104% (active),0.6% (inactive),53.9% (active),73.1% (active),49.6% (inactive)
Cc1cn([C@@H]2O[C@H](CO)[C@@H](O)[C@H]2F)c(=O)[nH]c1=O,-2.3% (inactive),-0.8,0.3% (inactive),26.6% (inactive),-11.7% (inactive),-3% (inactive),4.6% (inactive),3.1% (inactive),6.8% (inactive)
O=C(C1CCCCC1)N1CC(=O)N2CCCc3ccccc3C2C1 (stereo not drawn),1.4% (inactive),2.7,0.6% (inactive),6.6% (inactive),12.9% (inactive),5.2% (inactive),-9.2% (inactive),-250% (inactive),-3.1% (inactive)
O=[N+]([O-])c1nccn1CO[C@@H](CO)[C@H](O)CO,-0.2% (inactive),-0.8,1.45% (inactive),40% (inactive),-13.2% (inactive),-3.1% (inactive),7.6% (inactive),2.3% (inactive),-5.8% (inactive)
O=C(O)COc1nn(Cc2ccccc2)c2ccccc12,-0.5% (inactive),2.2,-0.7% (inactive),3.8% (inactive),-13% (inactive),1.7% (inactive),8.1% (inactive),12.1% (inactive),8.6% (inactive)
C/C(=C1\CCOC(=O)S1)N(C=O)Cc1cnc(C)nc1N,-0.3% (inactive),0.1,4.7% (inactive),-6.1% (inactive),-16.6% (inactive),8.1% (inactive),19.8% (inactive),3.7% (inactive),1.5% (inactive)
O=C(c1ccccc1)C(O)c1ccccc1 (stereo not drawn),0.5% (inactive),0.8,-1.6% (inactive),-1.05% (inactive),-9.2% (inactive),-0.3% (inactive),2.8% (inactive),9.2% (inactive),6.95% (inactive)
